Experimental findings from PMC5540273 (PLoS ONE, 2017) are described below.

Among the test systems are MELK; MERTK; MET; MKK7; MKNK1; MKNK2; MLK2; MLK3; MRCKA; MST1R.
What all share (conditions): concentration: 1 μM, replicates: in singlicate; n = 1
For the next test, the system named is T1, MEK2.
T1 construct: gene MAP2K2

The subject of a further test is T2, MEK3.
T2 construct: gene MAP2K3

The next test deals with T3, MEK4.
T3 construct: gene MAP2K4

The subject of a further test is T4, MEK5.
T4 construct: gene MAP2K5

The subject of the next test is T5, MEK6.
T5 construct: gene MAP2K6

The subject of another test is T6, MINK.
T6 construct: gene MINK1

Another test relates to T7, MLCK.
T7 construct: gene MYLK3

In another test the test system is T8, MLK1.
T8 construct: gene MAP3K9

For a further test, the system named is T9, MRCKB.
T9 construct: gene CDC42BPB

Another test deals with T10, MST1.
T10 construct: gene STK4
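Further: KINOMEscan kinase panel screen.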

As for `Cn1ccc2ncnc(Oc3ccc(Nc4nc5ccccc5[nH]4)cc3)c21`, the “%Inh” value in the test on MEK2 is on record as 0%; with MEK3 it was 0%; in the test with MEK4, 0%; in the test with MEK5, 11%; in the test on MEK6, 0%; in the test on MELK, 0%. Further, the “%Inh” value with MERTK is reported as 8%; in the test on MET, 0%; in the test on MINK, 0%; with MKK7, 0%; in the test with MKNK1, 0%; in the test on MKNK2, 0%. Further, the “%Inh” value came out at 0% in the test on MLCK; 0% with MLK1; 20% in the test with MLK2; 0% in the test on MLK3; 0% in the test on MRCKA; 0% in the test with MRCKB. In addition, the “%Inh” value was 18% with MST1R and 8% with MST1.
For `Cc1ccc(-c2cc(-c3c[nH]nc3-c3ccccn3)ccn2)cc1` [GW684088], the “%Inh” value was determined as 0% in the test on MEK2; 0% in the test with MEK3; 9% in the test with MEK4; 17% in the test on MEK5; 19% in the test on MEK6; 25% with MELK. The “%Inh” value is 13% in the test with MERTK; 0% with MET; 87% in the test with MINK; 14% in the test with MKK7; 0% in the test on MKNK1; 1% in the test on MKNK2. For the same compound, the “%Inh” value was determined as 0% in the test on MLCK; 0% in the test with MLK1; 0% with MLK2; 15% in the test with MLK3; 2% in the test with MRCKA; 0% in the test on MRCKB. The “%Inh” value in the test with MST1R is recorded as 13%; with MST1, 0%.
As for `COc1ccc(Nc2nccc(-c3cccc(NC(=O)c4cc5cc(F)ccc5[nH]4)c3)n2)cc1` [GSK1229782], the “%Inh” value with MEK2 is recorded as 0%; in the test with MEK3, 22%; with MEK4 it was 28%; with MEK5, 96.1%; in the test with MEK6, 3%; in the test with MELK it was 10%. The “%Inh” value in the test on MERTK is recorded as 47%; in the test on MET, 0%; in the test on MINK it was 55%; in the test with MKK7, 21%; in the test on MKNK1 it was 26%; in the test with MKNK2, 0%. Also, the “%Inh” value is listed as 9% in the test with MLCK; 5% in the test with MLK1; 20% with MLK2; 34% with MLK3; 27% in the test with MRCKA; 2% with MRCKB. Also, the “%Inh” value in the test with MST1R is on record as 31%; in the test with MST1, 16%.
Regarding `Cl.Oc1ccc(-c2nc(-c3ccccc3)[nH]c2-c2ccncc2)cc1` [SB-428218], the “%Inh” value with MEK2 stood at 0%; in the test on MEK3, 0%; with MEK4, 0%; in the test with MEK5, 17%; in the test on MEK6, 1%; with MELK, 2%. Further, the “%Inh” value with MERTK is given as 0%; in the test with MET, 0%; with MINK it was 11%; in the test on MKK7, 0%; with MKNK1, 0%; in the test on MKNK2, 0%. For the same compound, the “%Inh” value in the test with MLCK was 14%; in the test with MLK1 it was 0%; in the test on MLK2, 0%; in the test on MLK3 it was 0%; in the test on MRCKA, 43%; with MRCKB it was 2%. For the same compound, the “%Inh” value in the test on MST1R is reported as 0%; in the test on MST1 it was 10%.
For `Cn1ccc2ncnc(Oc3cccc(C(=O)Nc4ccccc4)c3)c21`, the “%Inh” value with MEK2 worked out at 23%; with MEK3, 19%; with MEK4 it was 30%; with MEK5, 14%; in the test with MEK6, 0%; in the test on MELK, 9%. The “%Inh” value in the test on MERTK turned out to be 0%; in the test on MET, 8%; in the test with MINK it was 12%; in the test with MKK7, 21%; in the test on MKNK1 it was 12%; in the test with MKNK2, 11%. Moreover, the “%Inh” value with MLCK is reported as 13%; in the test on MLK1 it was 0%; in the test on MLK2 it was 6%; in the test with MLK3 it was 12%; with MRCKA, 1%; in the test with MRCKB, 15%. The “%Inh” value came to 11% with MST1R and 0% with MST1.
